31 molecules from PubChem BioAssay (EPA / NIEHS) can be followed below.

One may read the AC50 as the concentration giving half of the maximal activity seen.

The subject of assay [1] is Sodium/Iodide Symporter (NIS), SLC5A5 (gene 6528). Briefly: CPHEA_Stoker_NIS_Inhibition_RAIU: CPHEA's Radioactive Iodide Uptake (RAIU) Assay for Sodium/Iodide Symporter (NIS) Inhibition, Stoker and Laws Labs (AID 2283841). In outline:
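Iodide uptake through human NIS is measured in an engineered HEK293T line. Cells take up 125I (329pM final) for 2 hours at room temperature alongside chemicals at 0.001–100uM. Retained radioactivity is counted, and the signal is expressed against DMSO controls.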

The nature of assay [2]: CPHEA_Stoker_NIS_Cytotoxicity: Cytotoxicity Assessment for CPHEA's Radioactive Iodide Uptake (RAIU) Assay for Sodium/Iodide Symporter (NIS) Inhibition, Stoker and Laws Labs (AID 2283897).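 On AC50: active means loss of ATP signal versus DMSO meaning cytotoxicity.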 In outline: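 ATP luminescence (Cell Titer Glo) measured viability, with loss of signal normalized to DMSO controls. Cells: hNIS-HEK293T-EPA, seeded 40 hours prior. Dosing: 0.001–100uM, 2 hours, room temperature, uptake buffer pH 7.4.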

Assay [3] in a line: CEETOX_H295R_11DCORT_noMTC: CeeTox H295R High-throughput Steroidogenesis Assay for 11-Deoxycortisol (11DCORT), maximum tolerated concentration (MTC) filtered results only (AID 2283911; active means hit-call score of the fitted dose curve at least 0.9, where 1 is the maximum; inactive means score below 0.9). To be noted: actives raise or lower the signal. In outline: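 Forskolin-primed (10 uM, 48 h) H295R adrenal cells are dosed for 48 h at 0.1% DMSO; medium 11-deoxycortisol is quantified by LC-MS/MS against a 7-point standard curve, with activity fitted in both directions versus DMSO.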

Assay [4] in a line: CEETOX_H295R_OHPREG_noMTC: CeeTox H295R High-throughput Steroidogenesis Assay for OH-Pregnenolone (OHPREG), maximum tolerated concentration (MTC) filtered results only (AID 2283912; active means hit-call score of the fitted dose curve at least 0.9, where 1 is the maximum; inactive means score below 0.9). To be noted: actives raise or lower the signal. The method, boiled down: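 Medium 17alpha-hydroxypregnenolone quantified by reverse-phase HPLC-MS/MS after 48 h chemical exposure of forskolin-prestimulated (10 uM, 48 h) H295R, 0.1% DMSO final. Fitting bidirectional relative to DMSO; no maximum-tolerated-concentration filtering applied.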

A short description of assay [5]: CEETOX_H295R_OHPROG_noMTC: CeeTox H295R High-throughput Steroidogenesis Assay for OH-Progesterone (OHPROG), maximum tolerated concentration (MTC) filtered results only (AID 2283914; active means hit-call score of the fitted dose curve at least 0.9, where 1 is the maximum; inactive means score below 0.9). To be noted: actives raise or lower the signal. The method, boiled down:
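After 48 h forskolin (10 uM) prestimulation, H295R adrenal cells received test chemical in 0.1% DMSO for 48 h. Medium 17alpha-hydroxyprogesterone was MTBE-extracted and measured by HPLC-MS/MS; gain or loss relative to DMSO, no MTT-based MTC filtering.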

Assay [6] in a line: CEETOX_H295R_CORTISOL_noMTC: CeeTox H295R High-throughput Steroidogenesis Assay for Cortisol, maximum tolerated concentration (MTC) filtered results only (AID 2283916; active means hit-call score of the fitted dose curve at least 0.9, where 1 is the maximum; inactive means score below 0.9). The conditions noted are these: actives raise or lower the signal. How it is done:
CEETOX_H295R is a cell-based, multiplexed-readout assay that uses H295R, a human adrenal gland cell line, with measurements taken at 48 hours after chemical dosing in a 96-well plate.CEETOX_H295R_CORTISOL_noMTC is one of 12 assay component(s) measured or calculated from the CEETOX_H295R assay (11 hormones and 1 viability assay). It is designed to make measurements of hormone induction, a form of inducible reporter, as detected with absorbance signals by HPLC-MS-MS technology. The concentrations for these components have not been pre-filtered for the maximum tolerated concentration (MTC) based on the MTT assay (_noMTC).Data from the assay component CEETOX_H295R_CORTISOL_noMTC was analyzed into 1 assay endpoint. This assay endpoint, CEETOX_H295R_CORTISOL_noMTC, was analyzed with bidirectional fitting relative to DMSO as the negative control and baseline of activity. […]
Cell culture and media preparation procedures were conducted in accordance with OECD Test No. 456 guidelines, with minor modifications. […] For steroid quantification, media samples were shipped to OpAns, LLC (Durham, NC) on dry ice, and samples were thawed to room temperature prior to liquid-liquid extraction. […] Steroid hormones were separated by HPLC, eluted using a reverse phase C18 gradient with electrospray positive ionization, followed by quantification by tandem mass spectrometry (MS/MS). Data were acquired on a MassHunter Workstation Acquisition version B03.01 (Agilent Technologies, Inc.) and processed using MassHunter Quantitative Analysis for QQQ. Accuracy was determined for each hormone analyte from 3 standards to determine upper and lower limits of quantification (ULOQ and LLOQ, respectively) using a 7-point standard curve. Precision and accuracy of the extraction and quantification methods were calculated as the percent relative standard deviation (%RSD) of the spiked standards and percent spiked standard recovered, respectively. […] Test medium was removed following chemical exposure, and cell viability was evaluated in the same wells by MTT. […]

Assay [7] concerns the target human Thyroid hormone Receptor alpha (TRa), THRA (gene 7067) (UniProt P10827). The assay is described as follows: ATG_hTRa_XSP2: Attagene TRANS-FACTORIAL Multi-Species (XSP2) HepG2 Assay for human Thyroid hormone Receptor alpha (TRa) (AID 2283838). The method, boiled down:
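Gain-of-signal in reporter mRNA, relative to DMSO, after 24 h dosing of transfected HepG2; quantitation by RT-PCR fragment analysis on capillary electrophoresis.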

Assay [8] concerns the target frog Thyroid hormone Receptor alpha (TRa), thra-a (gene 397942) (UniProt P15204). Briefly: ATG_frTRa_XSP2: Attagene TRANS-FACTORIAL Multi-Species (XSP2) HepG2 Assay for frog Thyroid hormone Receptor alpha (TRa) (AID 2283839).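 On AC50: AC50 reflects induction of frog TRa-driven reporter mRNA above DMSO baseline.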 In outline: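 Chimeric frog TRα-GAL4 activity in human liver cells measures reporter transcript induction 24 h post-dose. Detection uses RT-PCR, HpaI-digested labelled products and fluorescence capillary electrophoresis; DMSO serves as negative control.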

In assay [9] the target is human Thyroid hormone Receptor beta (TRb), THRB (gene 7068) (UniProt P10828). Briefly: ATG_hTRb_XSP2: Attagene TRANS-FACTORIAL Multi-Species (XSP2) HepG2 Assay for human Thyroid hormone Receptor beta (TRb) (AID 2283840).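 Further: actives raise reporter mRNA so potency reflects agonist-like gain of signal.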 The method, boiled down:
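Gain-of-signal reporter transcription, referenced to DMSO, was measured in transiently transfected HepG2 after 24 h exposure; labeled RT-PCR products were resolved by capillary electrophoresis. Assay medium included 3 nM 6-alpha-fluorotestosterone and 1.5 nM norgestrel.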

A short description of assay [10]: CEETOX_H295R_ANDR_noMTC: CeeTox H295R High-throughput Steroidogenesis Assay for Androstenedione (ANDR), maximum tolerated concentration (MTC) filtered results only (AID 2283915; active means hit-call score of the fitted dose curve at least 0.9, where 1 is the maximum; inactive means score below 0.9). The conditions noted are these: actives raise or lower the signal. In outline: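 Androstenedione secreted into medium was measured by LC-MS/MS after MTBE extraction. Human adrenal H295R cells received 10 uM forskolin for 48 h before 48 h chemical exposure (0.1% DMSO). Gain or loss fitted against DMSO, including concentrations above the MTT-derived MTC.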

SMILES strings stand for the structures. Results filed as inconclusive are left out. The source holds several records for some structures; these can differ, active in one and inactive in another. Calls of active or inactive are those of the source. How the source made its calls, unless noted: active means hit-call score of the fitted dose curve at least 0.9, where 1 is the maximum; inconclusive means response in the unintended direction; inactive means score below 0.9.

frog Thyroid hormone Receptor alpha (TRa), thra-a (gene 397942), sequence (P15204 whole entry, looked up, the tested form may be a part): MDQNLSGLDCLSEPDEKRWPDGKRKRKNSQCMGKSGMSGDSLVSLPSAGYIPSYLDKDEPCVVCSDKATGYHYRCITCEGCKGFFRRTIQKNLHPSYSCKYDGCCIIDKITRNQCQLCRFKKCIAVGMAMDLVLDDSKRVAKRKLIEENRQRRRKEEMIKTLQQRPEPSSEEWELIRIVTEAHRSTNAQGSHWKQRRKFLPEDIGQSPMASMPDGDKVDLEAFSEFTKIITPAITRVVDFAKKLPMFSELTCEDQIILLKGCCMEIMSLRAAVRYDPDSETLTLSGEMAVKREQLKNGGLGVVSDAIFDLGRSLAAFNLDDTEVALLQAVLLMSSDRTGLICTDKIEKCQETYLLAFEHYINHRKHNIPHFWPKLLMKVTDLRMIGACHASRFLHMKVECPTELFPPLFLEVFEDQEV
human Thyroid hormone Receptor alpha (TRa), THRA (gene 7067), sequence (P10827 whole entry, looked up, the tested form may be a part): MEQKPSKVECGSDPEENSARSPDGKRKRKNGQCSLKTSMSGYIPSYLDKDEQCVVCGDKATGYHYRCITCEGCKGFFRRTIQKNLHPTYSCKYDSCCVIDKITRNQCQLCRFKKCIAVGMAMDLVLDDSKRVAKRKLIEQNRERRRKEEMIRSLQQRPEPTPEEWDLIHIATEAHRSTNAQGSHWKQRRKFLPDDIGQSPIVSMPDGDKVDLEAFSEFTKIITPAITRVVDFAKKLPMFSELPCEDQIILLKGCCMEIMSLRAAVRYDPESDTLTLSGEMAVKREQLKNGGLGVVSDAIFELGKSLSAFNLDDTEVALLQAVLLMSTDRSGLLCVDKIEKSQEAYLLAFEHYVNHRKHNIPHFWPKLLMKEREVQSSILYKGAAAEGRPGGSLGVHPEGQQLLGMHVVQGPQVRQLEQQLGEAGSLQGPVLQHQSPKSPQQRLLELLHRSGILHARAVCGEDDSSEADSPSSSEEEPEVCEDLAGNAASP
human Thyroid hormone Receptor beta (TRb), THRB (gene 7068), sequence (P10828 whole entry, looked up): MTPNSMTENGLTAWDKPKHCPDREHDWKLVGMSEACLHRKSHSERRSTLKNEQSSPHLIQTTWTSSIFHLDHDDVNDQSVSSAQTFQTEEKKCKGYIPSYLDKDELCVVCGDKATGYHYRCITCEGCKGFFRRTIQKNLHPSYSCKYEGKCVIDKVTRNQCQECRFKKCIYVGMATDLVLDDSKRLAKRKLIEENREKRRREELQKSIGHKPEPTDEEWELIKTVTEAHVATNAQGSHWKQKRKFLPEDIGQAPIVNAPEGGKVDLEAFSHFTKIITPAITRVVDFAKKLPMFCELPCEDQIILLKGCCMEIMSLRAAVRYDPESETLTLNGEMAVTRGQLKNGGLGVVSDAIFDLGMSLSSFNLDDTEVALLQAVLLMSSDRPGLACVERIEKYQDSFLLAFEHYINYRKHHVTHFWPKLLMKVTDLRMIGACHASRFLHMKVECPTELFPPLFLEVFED

For `O=[N+]([O-])c1ccccc1O`, the result in [1] and in assay [2] was inactive.

As for `CCCCCCCCCCCCc1cccc(S(=O)(=O)O)c1`, the outcome in [1] and in [2] was inactive.

Consider `CC1(C)[C@H](C(=O)O[C@H](C#N)c2cccc(Oc3ccccc3)c2)[C@@H]1/C=C(\Cl)C(F)(F)F`, for which the result in assay [1] was inactive.

Take `Cc1cc(Cl)ccc1N`: the molecule was called inactive in [3], in assay [4] and in assay [6]. The AC50 in [5] was 25.5 µM (active).

Turning to `CC(=Cc1ccccc1)[N+](=O)[O-]`, the outcome in assay [1] and in assay [2] was inactive.

Regarding `COCCl`, the call in assay [7], in [8] and in assay [9] was inactive.

In the case of `O=S1OC[C@@H]2[C@H](CO1)[C@]1(Cl)C(Cl)=C(Cl)[C@@]2(Cl)C1(Cl)Cl` (stereo partly drawn), the outcome in [1] and in assay [2] was inactive.

For `CCC[CH2][Sn]([CH2]CCC)([CH2]CCC)[CH2]CCC`, the result in assay [1] and in assay [2] was inactive.

Take `CCCCCCCCCCCCOS(=O)(=O)O`: the outcome in [1] and in assay [2] was inactive.

For the molecule `CCC[CH2][Sn]([Cl])([Cl])[CH2]CCC`, the AC50 in [1] was 3.24 µM (active). The outcome in assay [2] was inactive.

For `CC(O)(CS(=O)(=O)c1ccc(F)cc1)C(=O)Nc1ccc(C#N)c(C(F)(F)F)c1` (stereo not drawn), the molecule was classed as inactive in assay [7], in [8] and in assay [9]. Also, the figures for the AC50 in [9], in [1] and in [2] were 155 µM (active), 9.92 µM (active) and 88.7 µM (active), respectively.

`CC(C)N(C(=O)CCl)c1ccccc1`: the result in [1] and in assay [2] was inactive.

`C=CC(Cl)CCl` (stereo not drawn): the outcome in assay [1] and in assay [2] was inactive.

With `OC[P+](CO)(CO)CO`, the half-maximal activity concentration (AC50) is 6.54 µM (active) in assay [3], 6.42 µM (active) in assay [4], 3.48 µM (active) in assay [5] and 4.63 µM (active) in [6].

With `N#CCCC(Br)(C#N)CBr` (stereo not drawn), the outcome in [1] and in assay [2] was inactive.

In the case of `c1cc[c]([Sb]([c]2ccccc2)[c]2ccccc2)cc1`, in [3], the outcome was inactive. Also, the AC50 in [4] is 50 µM (active); in assay [5] it was 1.53 µM (active); in [10] it was 27.8 µM (active); in assay [6] it was 11.3 µM (active).

As for `CCOP(=S)(OCC)O/N=C(\C#N)c1ccccc1`, the outcome in [7], in assay [8], in [9], in assay [1] and in assay [2] was inactive.

As to `O=c1oc2ccccc2c(O)c1C(CC(O)c1ccc(-c2ccc(Br)cc2)cc1)c1ccccc1` (stereo not drawn), the result in [9] was inactive.

Consider `O=C1c2ccccc2C(=O)C1C(=O)C(c1ccccc1)c1ccc(Cl)cc1` (stereo not drawn), for which the result in assay [1] and in assay [2] was inactive.

Take `O=C(O)C1(c2ccc3c(c2)OC[C@H](Cc2ccc(-c4ccccc4)cc2)[C@H]3O)CCCC1`: the outcome in assay [1] and in assay [2] was inactive.

With `Oc1cc(Cl)c(Cl)cc1Cl`, the AC50 in assay [7] is 26.3 µM (active); in [8] it was 100 µM (active). In addition, the outcome in assay [7], in assay [8], in assay [9], in [1] and in assay [2] was inactive.

Turning to `CCCSP(=S)(OCC)Oc1ccc(SC)cc1` (stereo not drawn), the result in assay [1] and in assay [2] was inactive.

As for `Oc1c(Br)cc(Br)cc1Br`, the result in assay [1] and in assay [2] was inactive.

Regarding `O=C(NC(=O)c1c(F)cccc1F)Nc1cc(Cl)c(OC(F)(F)C(F)C(F)(F)F)cc1Cl` (stereo not drawn), the result in assay [1] and in [2] was inactive.

On to `CC(C)=CC1C(C(=O)OCc2cccc(Oc3ccccc3)c2)C1(C)C` (stereo not drawn), for which the result in assay [1] and in [2] was inactive.

For `Cc1cc(Cl)ccc1OC(C)C(=O)O` (stereo not drawn), the outcome in [1] was inactive.

For the molecule `[Cl][Sn]([c]1ccccc1)([c]1ccccc1)[c]1ccccc1`, the molecule was called inactive in assay [8]. Moreover, in assay [9], the AC50 is 0.558 µM (active).

For `CC(C)(C)c1ccccc1O`, the result in assay [2] was inactive.

On to `N#CS`, for which the AC50 in assay [1] was 6.43 µM (active). Further, in assay [2], the result was inactive.

As to `CCOCn1c(-c2ccc(Cl)cc2)c(C#N)c(Br)c1C(F)(F)F`, the AC50 in [1] is 0.616 µM (active). In addition, the result in assay [2] was inactive.

Turning to `CCOc1ccc(N)cc1`, the outcome in [1] and in assay [2] was inactive.
